Data on 85 compounds can be found in publication PMC4336329 (PLoS ONE, 2015).

Each structure is given as a SMILES string. Hit rate of the full screen: of about 310,000 compounds, about 14,000 (4.5%) showed an effect of 50% or more. Effects have a minus sign here. The sample as a whole holds a higher share of strong results than the screen did.
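Note: peak tail current of the secondary pulse compared with the same well before compound.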

The target in the experiment is human ether-à-go-go-related gene (hERG) potassium channel (human, UniProt Q12809). Kind of experiment: primary screen, population patch clamp on CHO cells stably expressing hERG; higher = less effect of the substance.
Sequence of human ether-à-go-go-related gene (hERG) potassium channel (Q12809 whole entry, looked up): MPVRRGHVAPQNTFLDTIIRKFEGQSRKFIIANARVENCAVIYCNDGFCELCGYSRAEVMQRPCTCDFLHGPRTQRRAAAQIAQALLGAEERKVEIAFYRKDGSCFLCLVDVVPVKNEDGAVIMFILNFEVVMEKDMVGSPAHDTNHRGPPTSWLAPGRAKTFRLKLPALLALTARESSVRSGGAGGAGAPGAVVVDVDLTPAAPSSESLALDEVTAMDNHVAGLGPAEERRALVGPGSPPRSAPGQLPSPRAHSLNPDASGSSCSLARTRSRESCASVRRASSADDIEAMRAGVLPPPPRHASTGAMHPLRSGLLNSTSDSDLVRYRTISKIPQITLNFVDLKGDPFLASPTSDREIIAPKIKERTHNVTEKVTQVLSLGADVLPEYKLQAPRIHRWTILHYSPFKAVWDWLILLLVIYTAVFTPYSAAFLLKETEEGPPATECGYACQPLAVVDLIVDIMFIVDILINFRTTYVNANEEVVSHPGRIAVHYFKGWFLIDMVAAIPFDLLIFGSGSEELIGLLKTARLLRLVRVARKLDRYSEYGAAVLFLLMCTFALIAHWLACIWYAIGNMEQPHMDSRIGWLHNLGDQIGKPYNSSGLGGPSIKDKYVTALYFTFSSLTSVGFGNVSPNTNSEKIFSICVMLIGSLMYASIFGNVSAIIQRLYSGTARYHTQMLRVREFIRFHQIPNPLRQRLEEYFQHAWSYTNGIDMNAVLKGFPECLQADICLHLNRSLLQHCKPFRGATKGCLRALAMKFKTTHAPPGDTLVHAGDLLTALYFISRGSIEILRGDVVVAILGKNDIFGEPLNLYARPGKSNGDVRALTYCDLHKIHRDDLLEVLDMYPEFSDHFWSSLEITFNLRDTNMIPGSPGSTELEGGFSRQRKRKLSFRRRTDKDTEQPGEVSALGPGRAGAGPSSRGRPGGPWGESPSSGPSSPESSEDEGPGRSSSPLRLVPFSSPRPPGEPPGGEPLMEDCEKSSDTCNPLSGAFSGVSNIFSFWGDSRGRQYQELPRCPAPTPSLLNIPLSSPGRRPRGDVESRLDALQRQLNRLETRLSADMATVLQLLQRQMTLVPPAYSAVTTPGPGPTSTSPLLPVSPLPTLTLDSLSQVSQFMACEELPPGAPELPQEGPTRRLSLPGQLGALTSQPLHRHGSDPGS
For the compound `CCc1cc2c(Sc3nc4ccccc4s3)ncnc2s1`, the “hERG current change (%, negative = inhibition) at 10uM” value came out at 16.9%. For `CCN(CC)CCCCCCCCOC(=O)c1cc(OC)c(OC)c(OC)c1.Cl`, the “hERG current change (%, negative = inhibition) at 10uM” value is reported as -50.1%.

As to `CCOC(=O)N1CCC(N2CCCC(C(=O)c3cccc(OC)c3)C2)CC1` (stereo not shown), the “hERG current change (%, negative = inhibition) at 10uM” value is recorded as -64.8%. As for `COCC(C)n1c(C)cc(C(=O)CSc2cc(C)c3ccccc3n2)c1C` (stereo not shown), the “hERG current change (%, negative = inhibition) at 10uM” value is listed as 4.64%. With `Cc1ccc(C(O)CN2C3=NCCN3c3ccccc32)cc1.Cl` (stereo not shown) the figure was -61.1%; with `O=C(NC1CCN(Cc2ccccc2)CC1)c1cccc(S(=O)(=O)Nc2ccc(F)cc2)c1`, -63.8%; with `OCC1(Cc2cccc(Cl)c2)CCCN(Cc2ccc(F)c(F)c2)C1` (stereo not shown), -51.2%. The value for `CN(Cc1cnccn1)Cc1cn(Cc2ccccc2)nc1-c1ccc2c(c1)OCO2` was -23%; that for `Cc1cc(NCCCN2CCOCC2)n2ncc(-c3ccccc3)c2n1` was -21%; that for `Cc1cc(C)c(S(=O)(=O)N2CCCCC2)c(C)c1N(C)S(=O)(=O)c1ccc(Cl)cc1` was 0.393%. As to `N#C/C(=C/c1ccccc1)C(=O)OCC(=O)Nc1ccccc1[N+](=O)[O-]`, the “hERG current change (%, negative = inhibition) at 10uM” value is given as 8.46%. With `CCSc1nnc(-c2cccnc2)n1Cc1ccco1` the figure was -7.73%; with `COc1ccc(CCNS(=O)(=O)c2ccc(-n3cnnn3)cc2)cc1OC`, -26%; with `CCOc1ccc(/C=N/NC(=O)C2CC2)cc1OC`, 18.3%.

As to `O=S(=O)(Nc1ccc2c(c1)OCO2)c1ccc(Br)s1`, the “hERG current change (%, negative = inhibition) at 10uM” value was -18.1%. As to `COc1ccc(/C=C/C(=O)NCCCc2ccccc2)cc1`, the “hERG current change (%, negative = inhibition) at 10uM” value turned out to be -46.8%. Regarding `CCOc1ccc(CSC(=N)N)cc1[N+](=O)[O-].Cl`, the “hERG current change (%, negative = inhibition) at 10uM” value is -65.5%. For `Cc1[nH]c2ccccc2c1CN1CCC(Cc2ccccc2)CC1.O=C(O)C(=O)O`, the “hERG current change (%, negative = inhibition) at 10uM” value is on record as -67.4%. With `COc1ccccc1CC(=O)Nc1ccc(C(=O)N2CCCCC2)cc1` the figure was 2.21%; with `O=C(Nc1ccc(S(=O)(=O)NCc2cccnc2)cc1)c1ccco1`, 10.2%; with `Cl.OC(COc1cccc(OCC(O)CN2CCOCC2)c1)CN1CCOCC1` (stereo not shown), 7.41%.

For `Cc1cc(=O)oc2cc(OCCCN3C(=O)c4ccccc4C3=O)ccc12`, the “hERG current change (%, negative = inhibition) at 10uM” value worked out at 10.4%. As for `Cc1cc(C)cc(NC(=O)CSc2ccc(-c3ccco3)nn2)c1`, the “hERG current change (%, negative = inhibition) at 10uM” value is reported as -28.8%. As for `CCn1cc(C(=O)NCCCOC)c(=O)c2cc(S(=O)(=O)N(C)C3CCCCC3)ccc21`, the “hERG current change (%, negative = inhibition) at 10uM” value was -23%. With `Cn1c(=O)c2c(nc(CN3CCOCC3)n2CCc2ccccc2)n(C)c1=O` the figure was 7.53%; with `O=C(CN1CCCCCC1)Nc1ccc([N+](=O)[O-])cc1Br`, 6.13%. With `COc1ccc(/C=N/Nc2ccc([N+](=O)[O-])cc2)cc1O`, the “hERG current change (%, negative = inhibition) at 10uM” value is recorded as 10.1%.

As to `Br.N=C1c2ccccc2CN1c1ccc(N2CCOCC2)c(S(=O)(=O)Nc2ccc(Cl)cc2)c1`, the “hERG current change (%, negative = inhibition) at 10uM” value is listed as -81%. The value for `Cc1ccc(N2CC(NC(=O)C(=O)c3c(C)[nH]c4ccccc34)CC2=O)cc1` (stereo not shown) was -47.8%; that for `CN(C)/C=C/C(=O)c1ccc(N2CCN(c3ncc(C(F)(F)F)cc3Cl)CC2)cc1` was -6.08%.

In the case of `Cc1cc(NC(=O)c2cnn3c(C(F)(F)F)cc(-c4ccc(Br)cc4)nc23)no1`, the “hERG current change (%, negative = inhibition) at 10uM” value is listed as 24.4%. With `C/C(=N\Nc1ccccc1C(=O)O)c1ccncc1` the figure was 0.449%; with `O=C1OC(=O)c2c(Br)c(Br)c(Br)c(Br)c21`, 20.7%. Turning to `CC1CCCC(C)N1CC(O)COCc1ccccc1F.Cl` (stereo not shown), the “hERG current change (%, negative = inhibition) at 10uM” value is 13.2%.

Take `O=C(C[n+]1ccc(C(=O)NCc2ccccc2)cc1)c1ccc(OC(F)F)cc1.[Br-]`: the “hERG current change (%, negative = inhibition) at 10uM” value is given as -92.8%. In the case of `Cc1nn2c(-c3cccc(NC(=O)c4ccco4)c3)nnc2c2ccccc12`, the “hERG current change (%, negative = inhibition) at 10uM” value was found to be -5.38%. With `Cc1ccc(-n2c(SCC(=O)N3CC(=O)Nc4ccccc43)nc3ccccc3c2=O)cc1` the figure was -1.05%; with `OCc1nc2ccccc2n1CCCOc1ccc(Br)cc1`, -36.8%; with `CN1CCN(C(=S)c2ccc(Cl)cc2)CC1`, 3.39%. Consider `CCCn1c(=O)c(C(=O)Nc2ccccc2C(=O)OC)c(O)c2ccccc21`, for which the “hERG current change (%, negative = inhibition) at 10uM” value was 5.91%.

For the compound `Cc1c(Cl)c([N+](=O)[O-])nn1CCCC(=O)Nc1cccc(Cl)c1`, the “hERG current change (%, negative = inhibition) at 10uM” value is listed as -51.7%. Regarding `CCCc1cc(=O)oc2cc(C)cc(OCC(=O)NCc3ccccn3)c12`, the “hERG current change (%, negative = inhibition) at 10uM” value was -33.7%. Consider `O=S(=O)(c1cc(Cl)ccc1Cl)N1CCN(Cc2ccco2)CC1`, for which the “hERG current change (%, negative = inhibition) at 10uM” value is -54.1%. With `CN1CCN(C(=O)C2=C[C@H](c3ccc(C(F)(F)F)cc3)C[C@H](OCc3ccc(CO)cc3)O2)CC1` the figure was -40.4%; with `Cc1cccnc1NC(=O)Nc1ccccc1`, 1.64%. For `CC(=O)c1cccc(CN2CCCC(CCC(=O)NCc3ccc(C)o3)C2)c1` (stereo not shown), the “hERG current change (%, negative = inhibition) at 10uM” value is recorded as -16.2%. Turning to `O=C(O)CCN(CC(=O)c1ccc(Cl)cc1)S(=O)(=O)c1ccc([N+](=O)[O-])cc1`, the “hERG current change (%, negative = inhibition) at 10uM” value is reported as -13.7%. With `COc1ccc(NC(=O)C2CCN(C(=O)c3cccs3)CC2)cc1`, the “hERG current change (%, negative = inhibition) at 10uM” value came out at -12.4%. Take `CCOC(=O)c1[nH]c2ccc(OC)cc2c1NC(=O)c1ccccc1C(=O)O`: the “hERG current change (%, negative = inhibition) at 10uM” value is on record as 14.2%. As for `CN1CCCC(OC(=O)COc2ccccc2)C1.Cl` (stereo not shown), the “hERG current change (%, negative = inhibition) at 10uM” value is 10.4%. The value for `Cc1ccc(N2C(=O)NC3(CCCCC3)C2=O)cc1` was 9.24%. Regarding `CCN(Cc1ccccc1)Cc1cccc([N+](=O)[O-])c1`, the “hERG current change (%, negative = inhibition) at 10uM” value is listed as -23.5%. For the compound `c1ccc2[nH]c(N3CCOCC3)nc2c1`, the “hERG current change (%, negative = inhibition) at 10uM” value worked out at 8.82%. Take `Cc1cc(N)n(-c2ccc(C(=O)O)cc2)n1.Cl`: the “hERG current change (%, negative = inhibition) at 10uM” value was 13.6%.

As for `O=C1Nc2ccccc2N(O)N1c1cc(-c2ccc(Cl)cc2)[nH]n1`, the “hERG current change (%, negative = inhibition) at 10uM” value is 22.9%. The value for `COC(=O)C1CCN(Cc2cn(Cc3ccccc3)nc2-c2cc3ccccc3o2)CC1` was -75.9%. With `c1ccc(N2CCN(Cc3nc4ccccc4[nH]3)CC2)nc1` the figure was 9.64%; with `CC(=O)Nc1nc2c(c3c1c(=O)oc1ccccc13)CCCCC2`, -7.1%; with `Cl.Oc1ccc(C2=CSC3=NCCN23)cc1O`, -1.2%. With `COc1ccc(C(=O)N2CCc3cc(OC)c(OC)cc3C2c2ccc(OC)c(OC)c2)cc1` (stereo not shown) the figure was -12%; with `CCCn1c(=O)c2c(nc3n2CC(C)CN3Cc2ccccc2)n(C)c1=O` (stereo not shown), -39.4%. For `Cc1cnc(C)c(N2CCN(C(=O)C3CCC(=O)N(CCc4cccc(F)c4)C3)CC2)n1` (stereo not shown), the “hERG current change (%, negative = inhibition) at 10uM” value was -53.9%. `Cc1cc(C(=O)NNC(=S)Nc2ccccc2C)cs1`: the “hERG current change (%, negative = inhibition) at 10uM” value is recorded as 18.8%. As to `CC(=O)Nc1ccc(SC[C@H](Cc2ccccc2)N2CCN(CCc3ccccc3)CCC2=O)cc1`, the “hERG current change (%, negative = inhibition) at 10uM” value is on record as -55.9%. For `COc1cc(/C=C2\SC(=O)NC2=O)ccc1Oc1cnccn1`, the “hERG current change (%, negative = inhibition) at 10uM” value is listed as 2.14%. Regarding `CCN1CCCC1Cn1cnc2c([nH]c3ccc(OC)cc32)c1=O` (stereo not shown), the “hERG current change (%, negative = inhibition) at 10uM” value is -66.1%.

For `O=C(O)CC/C(=N\Nc1ccc([N+](=O)[O-])cc1S(=O)(=O)N1CCOCC1)c1cccs1`, the “hERG current change (%, negative = inhibition) at 10uM” value is recorded as -9.21%.

In the case of `Cc1cc(=O)oc2cc(OCC(=O)N3C[C@H]4C[C@@H](C3)c3cccc(=O)n3C4)ccc12`, the “hERG current change (%, negative = inhibition) at 10uM” value was determined as 1.52%. In the case of `CC1(C)NC(=O)N(CCCC(=O)Nc2ccc(C(F)(F)F)cc2)C1=O`, the “hERG current change (%, negative = inhibition) at 10uM” value was found to be -16.9%. The value for `Cc1ccccc1N1CCN(C(=O)C2CCC(=O)N(C3CCCC3)C2)CC1` (stereo not shown) was -22.5%.

Take `COc1ccc(OCCNS(=O)(=O)Cc2ccccc2)cc1`: the “hERG current change (%, negative = inhibition) at 10uM” value is on record as 0.161%. The value for `CCn1ncc(S(=O)(=O)NCc2ccco2)c1C` was -0.626%; that for `CC1CC1C(=O)OCC(=O)Nc1ccc2[nH]c(=O)[nH]c2c1` (stereo not shown) was 2.94%; that for `CC(=O)c1ccc(OCCOc2ccc([N+](=O)[O-])cc2)cc1` was -57.6%. For `O=C(CCN1CCN(c2ccc(F)cc2)CC1)Nc1ccccc1F`, the “hERG current change (%, negative = inhibition) at 10uM” value was -43%.

Take `O=C(Nc1nc2ccccc2[nH]1)c1ccc(S(=O)(=O)N2CCOCC2)cc1`: the “hERG current change (%, negative = inhibition) at 10uM” value stood at 2.85%. With `COc1ccc(C2=NN(C(=O)CN3CCOCC3)C(c3nc4ccccc4[nH]3)C2)cc1` (stereo not shown) the figure was -8.74%.

Consider `COCCNc1nc(SCC(=O)N2CCN(c3ccccc3OC)CC2)nc2ccccc12`, for which the “hERG current change (%, negative = inhibition) at 10uM” value is given as -88.6%.

In the case of `CCOc1ccc(Cc2nc(C)c(CC(=O)N3CCOCC3)c(=O)[nH]2)cc1`, the “hERG current change (%, negative = inhibition) at 10uM” value is listed as 8.37%. With `CCOC(=O)c1ccc(NC(=S)N(CCCN2CCCCC2)Cc2ccco2)cc1` the figure was -72.7%; with `CC(C)(C)NC(=O)CCC1COc2ccccc2O1` (stereo not shown), -4.27%. With `O=C(COc1ccc(Cl)cc1)Nc1c(-c2cccs2)nc2ccccn12` the figure was -14.4%; with `Cc1c(C)n(C)c2ccc(C(=O)NCCCN3CCCCC3)cc12`, -17.2%. With `O=C(NCCN1CCN(Cc2ccccc2)CC1)c1ccc(CS(=O)(=O)c2ccc(Br)cc2)o1` the figure was -79.8%; with `CCn1cc(CN2CCCC(CO)(Cc3cccc(Cl)c3)C2)cn1` (stereo not shown), -10.8%.
